We go through 21 molecules from PubChem BioAssay (NCATS).

Assay [1] is described as follows: qHTS to identify inhibitors of the type 1 interferon - major histocompatibility complex class I in skeletal muscle: primary screen against the NCATS Mechanism Interrogation Plate v5.0 (MIPE) Libary (AID 1347411). Further: nearly all actives have a fitted effect of over 65% in size. Further: potency means the concentration at half of the fitted maximal effect.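 On activity change, negative = inhibition: plate controls were vehicle for no effect and reference inhibitor for full effect.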 The procedure, abridged: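 IFN-beta-driven (4 ng/ml) HLA-B-HiBit expression in CRISPR-tagged C25cl48 myoblasts; compounds 11-pt, 1:3, max 46 uM, 24 hr exposure; lytic NanoLuc complementation luminescence.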

Assay [2] addresses Calcium and integrin-binding protein 1 (Homo sapiens) (UniProt Q99828). In words: Primary qHTS for Identification of Calcium Integrin Binding Protein 1 (CIB1) Competitor (AID 1508620).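 Further: GST tagged CIB1 binding a fluorescein labelled alphaIIb integrin peptide tracer; top concentration of the series differs between compounds; on the % scale 0 is the no-effect control and ±100 the full control effect.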 The procedure, abridged:
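Fluorescence polarization competition: CIB1-GST (1 uM final) preincubated with compound 15 min at room temperature, then FITC-labeled alphaIIb peptide (100 nM final) added for another 15 min. Polarization read at Ex 480/Em 540.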

A short description of assay [3]: Primary qHTS for small molecule stabilizers of the endoplasmic reticulum resident proteome: Secreted ER Calcium Modulated Protein (SERCaMP) assay (AID 1508630). Further: on the % scale 0 is the no-effect control and ±100 the full control effect. The procedure, abridged: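 The SH-SY5Y reporter protocol was run at 3 concentrations up to 38.3 uM (primary) or 11 concentrations (follow-up): 16 h compound, 100 nM thapsigargin for 4 h, then extracellular luciferase luminescence.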

Assay [4] in a line: Primary qHTS for inhibitors of nuclear receptor binding SET domain protein 2 (NSD2) in an isogenic RCH-ACV NSD2 p.E1099K mutant (9B) (AID 1645876). Further: nearly all actives have a fitted effect of over 70% in size. Further: potency means the concentration at half of the fitted maximal effect. On activity change, negative = viability loss: on the % scale 0 is the no-effect control and ±100 the full control effect.
Assay [5] can be described thus: Primary qHTS for inhibitors of nuclear receptor binding SET domain protein 2 (NSD2) in an RCH-ACV wild type WT cells (2C) (AID 1645877). Further: nearly all actives have a fitted effect of over 70% in size. Further: potency means the concentration at half of the fitted maximal effect.
Assay [6] deals with Cytochrome P450 2D6 (Homo sapiens) (UniProt P10635). Briefly: Cytochrome P450 family 2 subfamily D member 6 (CYP2D6) small molecule antagonists: luciferase biochemical (cell-free) qHTS assay (AID 1645840; active means well fitted curve in the direction sought with a large enough effect in the repeat runs; an effect the other way counts as inactive or inconclusive; further: potency means the concentration at half of the fitted maximal effect; nearly all actives have a fitted effect of over 55% in size). An outline of the steps: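 P450-Glo CYP2D6 system: proluciferin substrate converted by enzyme to luciferin, read by luminescence proportional to activity. Enzyme-substrate mix with compound 10 min at room temperature, then NADPH regeneration 1 h before detection reagent.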

Assay [7] has as its target Cytochrome P450 2C9 (Homo sapiens) (UniProt P11712). In words: Cytochrome P450 family 2 subfamily C member 9 (CYP2C9) small molecule antagonists: luciferase biochemical (cell-free) qHTS assay (AID 1645842; active means well fitted curve in the direction sought with a large enough effect in the repeat runs; an effect the other way counts as inactive or inconclusive; further: potency means the concentration at half of the fitted maximal effect; nearly all actives have a fitted effect of over 55% in size). An outline of the steps:
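P450-Glo CYP2C9 system: proluciferin substrate with enzyme in mix containing 0.4% BSA, 10 min at room temperature, then NADPH regeneration solution added and incubated 1 h at 37C. Detection reagent stopped reaction; luminescence read after 20 min as RLU.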

“And” between values parts separate entries of the source, which are not always exact repeats. Equal entries are not always repeated. Inconclusive results are not listed. Unmarked numbers belong to inactive results. The source made the active and inactive calls. Unless noted, the call rests on the fitted dose curve; in most records, active means well fitted curve in the direction sought with a large enough effect; inconclusive means small, poorly fitted or top-dose-only effect, or another doubt; inactive means no such curve, though single readings can be large; an effect the other way counts as inactive or inconclusive. Starred links: 1 amine or outer side, 2 acyl side, 3 side chain; linkers in the order of their positions; H or OH if unused. Positions of bridges follow the written chain, without caps; N, C: chain ends. Non-standard residues stand in square brackets, D forms with d. Residues, ends and D or L forms follow the SMILES beside them. Chains are numbered I, II in the order given. ξ: configuration not given here. *: point of attachment. Actinocin(9to1) = Cc1c2oc3c(C)ccc(C(=O)[*:1])c3nc-2c(C(=O)[*:2])c(N)c1=O; Octanoyl(6-Me) = CCC(C)CCCCC(=O)*; ξThr(3R) = C[C@@H](O)C(N)C(=O)O; NMeV = CN[CH](C(=O)O)C(C)C; dDab = NCC[C@@H](N)C(=O)O; Dab = NCC[C@H](N)C(=O)O; Sar = CNCC(=O)O

Calcium and integrin-binding protein 1 (Homo sapiens), sequence (Q99828 whole entry, looked up): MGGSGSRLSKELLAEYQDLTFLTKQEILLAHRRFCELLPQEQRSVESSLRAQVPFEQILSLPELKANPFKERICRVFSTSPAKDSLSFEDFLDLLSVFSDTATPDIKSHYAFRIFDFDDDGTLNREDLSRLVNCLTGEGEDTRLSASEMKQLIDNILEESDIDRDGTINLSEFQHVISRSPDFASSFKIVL
Cytochrome P450 2C9 (Homo sapiens), sequence (P11712 whole entry, looked up): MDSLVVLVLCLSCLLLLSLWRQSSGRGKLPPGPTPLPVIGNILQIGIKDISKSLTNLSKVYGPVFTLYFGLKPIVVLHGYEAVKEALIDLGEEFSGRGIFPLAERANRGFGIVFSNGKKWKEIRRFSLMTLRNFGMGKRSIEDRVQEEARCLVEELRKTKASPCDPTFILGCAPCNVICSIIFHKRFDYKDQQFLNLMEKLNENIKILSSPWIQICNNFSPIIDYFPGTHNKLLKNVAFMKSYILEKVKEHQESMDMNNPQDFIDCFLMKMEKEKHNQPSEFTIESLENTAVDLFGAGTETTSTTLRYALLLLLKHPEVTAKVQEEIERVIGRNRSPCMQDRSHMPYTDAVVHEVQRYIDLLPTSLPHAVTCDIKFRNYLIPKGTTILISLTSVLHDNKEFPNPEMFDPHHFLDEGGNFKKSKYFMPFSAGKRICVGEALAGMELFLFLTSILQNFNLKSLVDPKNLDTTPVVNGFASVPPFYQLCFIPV
Cytochrome P450 2D6 (Homo sapiens), sequence (P10635 whole entry, looked up): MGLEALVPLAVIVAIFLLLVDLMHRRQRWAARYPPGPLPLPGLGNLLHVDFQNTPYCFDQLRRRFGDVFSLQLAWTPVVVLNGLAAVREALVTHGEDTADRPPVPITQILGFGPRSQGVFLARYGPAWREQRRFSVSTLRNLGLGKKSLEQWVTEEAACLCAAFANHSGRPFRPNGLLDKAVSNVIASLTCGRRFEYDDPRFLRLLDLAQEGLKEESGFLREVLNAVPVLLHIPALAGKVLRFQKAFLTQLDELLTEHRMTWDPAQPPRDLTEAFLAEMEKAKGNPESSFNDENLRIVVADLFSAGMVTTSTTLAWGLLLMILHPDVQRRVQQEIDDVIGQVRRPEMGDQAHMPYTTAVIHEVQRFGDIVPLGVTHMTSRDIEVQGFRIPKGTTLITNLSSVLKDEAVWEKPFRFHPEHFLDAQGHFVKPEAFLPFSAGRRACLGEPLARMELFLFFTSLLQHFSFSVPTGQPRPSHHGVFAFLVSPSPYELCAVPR

With `Cn1cc(C[C@@H](N)C(=O)O)c2ccccc21`, the activity change, negative = inhibition in assay [1] is -7.72% [at 8.44 µM]. The Potency result in assay [2] is “inactive”. For the same molecule, the result in assay [3] was inactive. Also, the activity change, negative = viability loss in assay [4] was -2.38% [at 9.23 µM]. Besides, the outcome in assay [5] is “inactive [at 9.23 µM]”.
As for `C=C(C)[C@@H]1CC[C@]2(C)CC[C@]3(C)[C@H](CC[C@@H]4[C@@]5(C)CC[C@H](O)C(C)(C)[C@H]5CC[C@]43C)[C@@H]12`, the Potency result in assay [1], in assay [2], in assay [4] and in assay [5] was “inactive” throughout.
As for `COc1ccc2c(c1OC)C(=O)OC2[C@H]1c2c(cc3c(c2OC)OCO3)CCN1C` (stereo partly drawn), the Potency entry in assay [1] and in assay [2] was “inactive” throughout. In assay [3], the outcome was inactive. In addition, the Potency in assay [4] was 20.9 µM (active); in assay [5] it was 23.5 µM (active).
Consider `CCC(C)CCCCC(=O)N[C@@H](CCN)C(=O)NC(C(=O)N[C@H](CCN)C(=O)N[C@@H]1CCNC(=O)C([C@@H](C)O)NC(=O)[C@@H](CCN)NC(=O)[C@@H](CCN)NC(=O)[C@@H](CC(C)C)NC(=O)[C@H](Cc2ccccc2)NC(=O)[C@H](CCN)NC1=O)[C@@H](C)O` (stereo partly drawn) ({Octanoyl(6-Me)}-[Dab][ξThr(3R)][dDab][dDab][Dab]F[dL][dDab][dDab][ξThr(3R)]; lactam 4-C), for which the Potency result in assay [1], in assay [2], in assay [4] and in assay [5] was “inactive” each time. Further, the result in assay [3] was inactive.
With `C[C@](Cc1c[nH]c2ccccc12)(NC(=O)OC1C2CC3CC(C2)CC1C3)C(=O)NC[C@H](NC(=O)CCC(=O)O)c1ccccc1` (stereo partly drawn), the Potency result in assay [1], in assay [2], in assay [4] and in assay [5] was “inactive” in each case. Besides, the result in assay [3] was inactive.
Consider `Cn1cnc(=N)c2[nH]cnc21`, for which the Potency entry in assay [1], in assay [2], in assay [4] and in assay [5] was “inactive” in each case. Besides, the outcome in assay [3] was inactive.
Consider `CC(C)c1cnn2c(NCc3ccccc3)cc(NCCCCCCN)nc12`, for which the Potency in assay [1] was 26200 nM (active); in assay [4] it was 20.9 µM (active); in assay [5], 20.9 µM (active). In addition, in assay [2], the Potency entry was “inactive”.
On to `Cc1cc(Nc2ncc3c(n2)N(C)C(=O)N(c2cc(NC(=O)c4cccc(C(F)(F)F)c4)ccc2C)C3)n(C)n1`, for which the Potency is 234 nM (active) in assay [1], 0.132 µM (active) in assay [4] and 0.132 µM (active) in assay [5]. The Potency result in assay [2] is “inactive”. Further, the outcome in assay [3] was inactive.
For `Cc1ccc2nc(NCCN)c3ncc(C)n3c2c1`, the Potency was 4660 nM (active) in assay [1]; 9.2 µM (active) and 4.68 µM (active) in assay [4]; 9.2 µM (active) and 3.72 µM (active) in assay [5]. Besides, the Potency entry in assay [2] was “inactive”. The outcome in assay [3] was inactive.
`O=C(O)CCCCCC(=O)NN=C1CCCC1`: the Potency result in assay [1], in assay [2], in assay [4] and in assay [5] was “inactive” in each case. Besides, the outcome in assay [3] was inactive.
As to `Cn1cc(-c2ccc3ncc(Cc4ccc5ncccc5c4)n3n2)cn1`, the Potency entry in assay [1] and in assay [2] was “inactive” each time. In addition, the Potency in assay [6] was 12000 nM (active); in assay [7], 756 nM (active).
For the molecule `Oc1ccc(-c2ccc(-c3cc(Nc4cccc(CNC5CC5)c4)n[nH]3)cc2)c(O)c1`, the results for the Potency in assay [1], in assay [4] and in assay [5] were 5870 nM (active), 1.48 µM (active) and 1.86 µM (active), respectively. Also, in assay [2], the Potency entry was “inactive”. For the same molecule, the result in assay [3] was inactive.
For `Cc1c2oc3c(C)ccc(C(=O)NC4C(=O)NC(C(C)C)C(=O)N5CCCC5C(=O)N(C)CC(=O)N(C)C(C(C)C)C(=O)OC4C)c3nc-2c(C(=O)NC2C(=O)NC(C(C)C)C(=O)N3CCCC3C(=O)N(C)CC(=O)N(C)C(C(C)C)C(=O)OC2C)c(N)c1=O` (stereo not drawn) (I: TVP[Sar][NMeV] / II: TVP[Sar][NMeV]; ester I:1-I:C, II:1-II:C; linker I:N-II:N via Actinocin(9to1); configuration not given here), the results for the Potency in assay [1], in assay [4] and in assay [5] were 114 nM (active), 0.0014 µM (active) and 0.0006 µM (active), respectively. Also, the Potency result in assay [2] was “inactive”. Besides, the outcome in assay [3] was inactive.
On to `CCCNS(=O)(=O)Nc1ncnc(OCCOc2ncc(Br)cn2)c1-c1ccc(Br)cc1`, for which the Potency entry in assay [1] and in assay [2] was “inactive” each time. Moreover, in assay [3], the outcome was inactive. In addition, the Potency in assay [4] was 18.6 µM (active); in assay [5], 16.6 µM (active).
In the case of `COc1ccc([C@@H]2CNC(=O)C2)cc1OC1CCCC1`, the Potency entry in assay [1], in assay [2], in assay [4] and in assay [5] was “inactive” throughout. Moreover, in assay [3], the outcome was inactive.
Consider `C[N+](C)([O-])CCNc1ccc(NCC[N+](C)(C)[O-])c2c1C(=O)c1c(O)ccc(O)c1C2=O`, for which the Potency entry in assay [1] and in assay [2] was “inactive” each time. For the same molecule, in assay [3], the outcome was inactive. The results for the Potency in assay [4] and in assay [5] were 0.0525 µM (active) and 0.0372 µM (active), respectively.
In the case of `O=C(c1ccc(F)cc1)N1CCC[C@H](c2nc(-c3ccc(F)cc3)no2)C1`, the Potency entry in assay [1], in assay [2], in assay [4] and in assay [5] was “inactive” each time. The result in assay [3] was inactive.
As to `COc1ccnc2[nH]cc(C(=O)C(=O)N3CCN(C(=O)c4ccccc4)C[C@@H]3C)c12`, the Potency entry in assay [2] was “inactive”.
As for `COc1cc(OC)c(C=CS(=O)(=O)Cc2ccc(OC)c(NCC(=O)O)c2)c(OC)c1`, in assay [2], the Potency entry is “inactive”.
Take `CNC(=O)c1cccc(-c2ccc3c(N4CCOC[C@H]4C)nc(N4CCOC[C@H]4C)nc3n2)c1`: in assay [2], the Potency result is “inactive”.
Take `C[C@H]1COc2c(N3CCN(C)CC3)c(F)cc3c(=O)c(C(=O)O)cn1c23`: the Potency entry in assay [1] and in assay [5] was “inactive” in each case. Moreover, the outcome in assay [3] was inactive.
